# VDR inhibitor: Inhibitors of the vitamin D receptor (VDR): qHTS. Potency, µM, for the others: max response, negative = inhibition, actives largely listed as inhibitors. Vitamin D3 receptor (Homo sapiens), P11473. VDR-SRC2-3 peptide fluorescence polarization, 2 h. AID 504847, 2011. 400,000 tested, 0.93% active
#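 Inhibition of the VDR/SRC2-3 peptide interaction is quantified by fluorescence polarization. Compounds (23 nl, pintool) incubate with the reagents for 2 hours at ambient room temperature.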
# TDP1 block: qHTS Assay for Inhibitors of Tyrosyl-DNA Phosphodiesterase (TDP1); Tyrosyl-DNA phosphodiesterase 1 (Homo sapiens), Q9NUW8; recombinant TDP1, AlphaScreen DNA substrate cleavage; Potency, µM (top dose mostly 130 µM), for inactives: at the highest dose activity change, negative = inhibition, most hits filed as inhibitors; 350,000 tested, 0.28% active; AID 485290, 2010; note: nearly all actives have a fitted effect of over 40% in size
# Target sequence (Q9NUW8 whole entry, looked up): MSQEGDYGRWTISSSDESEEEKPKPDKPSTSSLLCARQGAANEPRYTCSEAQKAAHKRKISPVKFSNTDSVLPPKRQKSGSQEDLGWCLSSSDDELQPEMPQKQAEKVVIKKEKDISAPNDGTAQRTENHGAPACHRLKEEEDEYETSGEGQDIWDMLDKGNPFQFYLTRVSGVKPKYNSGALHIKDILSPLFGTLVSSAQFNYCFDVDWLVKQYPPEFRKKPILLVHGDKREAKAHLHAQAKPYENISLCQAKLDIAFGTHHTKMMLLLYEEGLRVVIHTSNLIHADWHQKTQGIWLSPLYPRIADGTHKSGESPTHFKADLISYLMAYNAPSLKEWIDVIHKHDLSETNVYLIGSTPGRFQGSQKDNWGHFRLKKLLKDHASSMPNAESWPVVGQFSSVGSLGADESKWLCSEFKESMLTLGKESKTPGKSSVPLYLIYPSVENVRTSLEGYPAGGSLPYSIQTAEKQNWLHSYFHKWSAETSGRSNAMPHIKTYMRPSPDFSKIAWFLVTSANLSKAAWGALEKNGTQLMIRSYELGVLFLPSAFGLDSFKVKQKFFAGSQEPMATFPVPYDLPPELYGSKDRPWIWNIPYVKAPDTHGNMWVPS
#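 Compounds were preincubated with Tdp1 (1 nM final) for 15 min at room temperature before substrate (15 nM final) started a 5 min reaction; beads (10 ug/ml final) were then added for 10 min before AlphaScreen detection.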
# TDP1 cell CPT: qHTS for Inhibitors of human tyrosyl-DNA phosphodiesterase 1 (TDP1): qHTS in cells in presence of CPT. chicken DT40 Tdp1-/-;hTDP1 cells + 20 nM CPT, ATP luminescence, 48 h. Potency, µM (doses to about 46.2 µM), for inactives: at the highest dose activity change, negative = growth inhibition, most hits filed as inhibitors. 420,000 tested, 12% active; note: nearly all actives have a fitted effect of over 55% in size
#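 Cell growth measured by CellTiter-Glo luminescence after a minimum 48 h, 37 C compound exposure with 20 nM CPT in Tdp1-knockout DT40 cells stably expressing hTDP1, seeded 400/well; qHTS titration format.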
# PLK1 PBD inh: qHTS for Inhibitors of PLK1-PDB (polo-like kinase 1 - polo-box domain): Primary Screen | AID 720504, 2013 | 360,000 tested, 2.8% active | Plk1 PBD binding of FITC phosphopeptide, fluorescence polarization | Potency, µM, for inactives: max response, negative = inhibition, actives largely listed as inhibitors; note: series mostly up to about 57 µM; nearly all actives have a fitted effect of over 65% in size
# TDP1 cell noCPT: qHTS for Inhibitors of human tyrosyl-DNA phosphodiesterase 1 (TDP1): qHTS in cells in absence of CPT. DT40 Tdp1-/- hTDP1 cells, no CPT, ATP luminescence, 48 h. Potency, µM (titrated, usually from 46.2 µM), inactives show at the top dose activity change, negative = growth inhibition, hits mostly inhibitors. 420,000 tested, 15% active. AID 686978, 2013; note: nearly all actives have a fitted effect of over 55% in size
#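 Growth of hTDP1-complemented DT40 Tdp1-knockout cells is measured by ATP luminescence after at least 48 hr compound exposure at 37 °C, with DMSO substituting for the 20 nM CPT used in the parallel screen.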
# GCN5L2 inh: qHTS Assay for Inhibitors of GCN5L2; 390,000 tested, 0.21% active; Potency, µM (doses to about 58.9 µM), for the others: at the highest dose activity change, negative = inhibition, most hits filed as inhibitors; GCN5L2 HAT assay, ThioGlo1 CoA-SH fluorescence; Histone acetyltransferase KAT2A (Homo sapiens), Q92830; AID 504327, 2011
#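 Compounds, pin-transferred from DMSO stocks, meet 20nM GCN5L2 for 15 min before the reaction begins with H3(1-25) peptide (75uM) and acetyl-CoA (70uM). Thiol-reactive ThioGlo1 reports CoA release over 20 min at room temperature.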
# Active calls of the source: *; ? = inconclusive; nt = not tested or not shown; [ ] = dose if it differs, or a comment. This is a sample that favours compounds with a hit; in the whole collection about 18% have one here. Calls come from the whole dose curve; as a rule, active = well fitted curve in the direction sought with a large enough effect; inconclusive = small, poorly fitted or top-dose-only effect, or another doubt; inactive = no such curve, though single readings can be large; an effect the other way counts as inactive or inconclusive. % is set by controls: 0 for no effect and ±100 for the full control effect; potency is the fitted concentration of half-maximal effect.
SMILES,VDR inhibitor,TDP1 block,TDP1 cell CPT,PLK1 PBD inh,TDP1 cell noCPT,GCN5L2 inh
CCOc1cc2[nH]c(=O)n(CCCCC(=O)N3CCN(c4ccccc4OC)CC3)c(=O)c2cc1OCC,3%,0%,13µM*,nt,9.2µM*,-6%
O=C(CN1C2=NCCN2c2ccccc21)C12CC3CC(CC(C3)C1)C2,0%,-1%,21µM*,-1%,16µM*,-6%
O=C(Cn1ncc(Cl)c(Cl)c1=O)Nc1ccc2c(c1)OCO2,5%,-7%,7.3µM*,-11%,3.3µM*,-9%
CN(C)S(=O)(=O)c1cccc(NC(=S)NNC(=O)c2cc3ccccc3cc2O)c1,-3%,9%,?,24µM*,?,?
COC(=O)c1ccc2nc(-c3cccc(Cl)c3)c(CC3CCCCC3)n2c1,nt,nt,5%,7%,-17%,nt
CC(=O)NC1C(OCc2ccccc2)OC2COC(c3ccccc3)OC2C1OCC(=O)O (centres undefined),5%,-4%,?,21µM*,?,0%
CC(C)C1C(=O)N(Cc2cn(CC3CCCCC3)nn2)CCS(=O)(=O)N1Cc1ccc(-c2ccc(Cl)cc2)cc1 (centres undefined),nt,nt,9.2µM*,-3%,7.3µM*,nt
COc1ccccc1CNC(=O)C(=O)NCC(c1cccnc1)N1CCN(c2ccc(F)cc2)CC1 (centres undefined),4%,6%,12µM*,nt,13µM*,-9%
COc1cc(CNC(=O)c2cc(-c3cc(OC)ccc3Cl)n[nH]2)cc(OC)c1,nt,nt,?,5%,-22%,nt
Cc1c(C(=O)NC2CCCCC2)sc2ncnc(NCCN(C)C)c12,nt,nt,-1%,nt,-2%,nt
CC(C)(C)n1nnnc1C(c1ccccc1)N1CCN(c2ncccc2C(F)(F)F)CC1 (centres undefined),nt,nt,18µM*,1%,26µM*,nt
COc1ccc(NC(=S)c2ccc(N(C)C)cc2)cc1,-1%,2%,?,?,-26%,-5%
CN=C(NC)NCc1ccccc1,nt,nt,-1%,nt,6%,nt
COc1ccc(-c2ccc3c(c2)C2CC3CCN2C(=O)OCc2ccccc2)cc1 (centres undefined),-10%,nt,16µM*,-2%,?,nt
O=C(CSc1nc2ccccc2nc1Cc1ccc(Cl)cc1)N1CCCCC1,4%,0%,?,nt,16µM*,-12%
CC(C)CSC1=NSC2=NC(=O)/C(=C\c3coc4ccccc4c3=O)C(=N)N12,79µM*,9%,4%,17µM*,-26%,?
O=c1c(OC2OC(CO)C(O)C(O)C2OC2OC(CO)C(O)C(O)C2OC2OC(CO)C(O)C(O)C2O)c(-c2ccc(O)c(O)c2)oc2cc(O)cc(O)c12 (centres undefined),-9%,nt,15µM*,-14%,21µM*,-16%
O=C(NCCNC(=O)c1ccc(-c2ccc(Cl)c(Cl)c2)o1)c1cnccn1,2%,5%,?,-11%,15µM*,-4%
O=C(OCc1ccccc1)N1CCC2CC1c1cc(/C=C/CCCSc3ncccn3)ccc12 (centres undefined),nt,nt,?,-17%,23µM*,nt
CC(C)c1ccc(S(=O)(=O)/N=C2/C=CC(=O)c3ccccc32)cc1,nt,10%,nt,nt,nt,-7%
CCn1c(SC(C)C(=O)NCc2ccco2)nnc1-c1ccccc1 (centres undefined),nt,nt,3%,nt,-23%,nt
CCCCN(CC)CCCNC(=O)c1ccc(CS(=O)(=O)c2ccccc2C)o1,-4%,nt,-4%,5%,24%,-4%
CC1CCCN(C(=O)COC(=O)c2ccc3[nH]c4c(c3c2)CCCC4)C1 (centres undefined),-6%,0%,?,3%,23µM*,-1%
CC(C)[C@H](N)C(=O)NC[C@H]1O[C@@H](n2cnc3c(N)ncnc32)[C@H](O)[C@@H]1O,-26%,-1%[56.1 µM],-8%,-7%,-9%,-1%
Cc1ccc(C)c(NC(=O)c2ccc(CN3CC(=O)N4CCCCC4C3=O)cc2)c1 (centres undefined),17%,6%,16µM*,nt,16µM*,1%
SMILES,VDR inhibitor,TDP1 block,TDP1 cell CPT,PLK1 PBD inh,TDP1 cell noCPT,GCN5L2 inh
CO[C@H]1COC(=O)CCC[C@@H](C)[C@H](OC)COC(=O)[C@H]2CCCN2C(=O)C/C=C\[C@@H]1C,nt,4%[21 µM],nt,nt,nt,nt
CC(NC(=O)c1ccc(N2Cc3ccccc3Oc3ncccc32)s1)c1ccccc1 (centres undefined),5%,-3%,-21%,nt,?,-23%
CCC(C)Sc1cc(C)c(C#N)c2nc3ccccc3n12 (centres undefined),-9%,6%,18µM*,-16%,16µM*,-6%
CN1C(=O)[C@H]2[C@@H](/C=C/c3ccccc3)N3C(=O)CN(Cc4ccccn4)C(=O)[C@@]3(C)[C@H]2C1=O,-6%,nt,1%,-5%,-4%,0%
O=C(NCc1ccccc1Cl)c1ccc(CSCc2cccc(F)c2)o1,-4%,-6%,26µM*,nt,?,-11%
NC(=S)N/N=C/c1ccc(OC(=O)c2cccnc2)cc1,8%,0%,2%,-4%,0%,-7%
Cc1ccc(NC(=O)CCNS(=O)(=O)c2cccc3nsnc23)cc1F,13%,3%,3%,-7%,-29%,-6%
Cc1ccc(Nc2nnc(SCC(=O)NCC3CCCO3)s2)cc1C (centres undefined),-11%,-1%,?,2%,-26%,-6%
O=C(NCCCNc1ccc([N+](=O)[O-])cc1)C(F)(F)F,14%,-4%,4%,-2%,10%,-10%
Nc1nc2c(ncn2[C@@H]2O[C@H](COP(=O)(O)OP(=O)(O)O)[C@@H](O)[C@H]2O)c(=O)[nH]1,-4%,2%,-16%,nt,-15%,-18%
CCC(Sc1nc2nccnc2c(=O)n1Cc1ccc(OC)cc1)C(=O)NC1CCCCC1 (centres undefined),14%,0%,-29%,nt,-18%,1%
CCCCN(C(=O)c1cc2c(s1)CCC2)c1c(N)n(CCCC)c(=O)[nH]c1=O,-6%,nt,-12%,-17%,-16%,-7%
O=C(Cn1ncc2c(Cl)cccc21)NCc1cccc(Br)c1,13%,9%,?,nt,-25%,-4%
C=CCNC(=S)NNc1nc(Nc2ccccc2)nc(N2CCCCC2)n1,1%,9%,15µM*,-13%,8.2µM*,20%
